Test results as given in PubChem BioAssay.
Active and inactive are the calls of the source.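 The calls were made as follows: active = growth inhibition above 50% at the single 2 µM test dose, taken to imply half-maximal potency below 2 µM; inactive = the rest.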

Experiment: antimalarial activity against Dd2 strain (AID 2302);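 also: 0% = DMSO untreated growth and 100% = chloroquine plus artemisinin killed control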
Conditions: P. falciparum Dd2 in RBCs, LDH growth readout, 72 h; at 2 µM; hits give high values

Structure (SMILES) | growth inhibition
Cc1cccc(NC(=O)NC2CCN(CCCCCNC(=O)/C=C/c3ccc(Cl)c(Cl)c3)CC2)c1 | 21% (inactive)
CCOC(=O)c1ccc(N=C2SC(=Cc3cc(Br)ccc3O)C(=O)N2C)cc1 | 96% (active)
Cc1cc(N(C)C)nc(Nc2ccc(NC(=O)CCc3ccccc3)cc2)n1 | 84% (active)
O=C(NC1CCCC1)c1ccc(N2CCC(NCc3cccc(C(F)(F)F)c3)CC2)cc1 | 75% (active)
Cc1cccc2[nH]c(-c3ccc(-c4ccc(NC(=O)Nc5ccc(Cl)c(Cl)c5)cc4)cc3)nc12 | 100% (active)
CNCCNCc1cccc(-c2cccc(-c3nc4c(C)cccc4[nH]3)c2)c1 | 9% (inactive)
NC1=NC2(CCCCC2)N(OCCOc2ccc(Cc3ccccc3)cc2)C(N)=N1 | 22% (inactive)
CCCC(C)Nc1nc(C)cc(N[C@@H](CC(C)C)C(=O)Nc2ccc(OC)cc2)n1 (stereo not given in full) | 68% (active)
Nc1nccc2ccc(-c3cccc(O)c3)cc12 | 71% (active)
CN(Cc1cc(C(F)(F)F)cc(C(F)(F)F)c1)C(=O)C(Cc1ccc(F)cc1)C1CCCNC1 (stereo not given) | 89% (active)
COc1ccc(-c2c(-c3ccc(OCc4ccccc4)cc3O)n[nH]c2C(F)(F)F)cc1 | 57% (active)
Cc1nc(C)c(CC(=O)Nc2ccc(-c3cccc(-c4nc5ccc(C(F)(F)F)cc5[nH]4)c3)cc2)s1 | 4% (inactive)
CC(Cc1ccc(Cl)cc1)Nc1nc(NC2CCCC2)nc(N2CCC(C#N)(c3ccccc3)CC2)n1 (stereo not given) | 95% (active)
O=C(c1cc2ccccc2o1)N1CCc2cc3nccc(N4CCN5CCC[C@H]5C4)c3cc21 | 101% (active)
COc1cc(NC(=O)Nc2ccc(Br)cc2C(=O)Nc2ccc(Br)cc2)cc(OC)c1OC | 98% (active)
COc1ccc2nccc([C@@H](O)CN3CCC(NC/C=C/c4cccnc4)CC3)c2c1 | 19% (inactive)
CC(C)(C)C(=O)Nc1ccc(C(=O)Nc2cccc(-c3nc4ccccc4[nH]3)c2)cc1 | 62% (active)
COc1ccc(Nc2ncc3c(-c4cccc(NC(=O)Cc5ccc(F)cc5)c4)c[nH]c3n2)cc1OC | 90% (active)
OCC1CCN(Cc2ccc(-c3ccc(-c4nc5ccc(C(F)(F)F)cc5[nH]4)cc3)cc2)CC1 | 91% (active)
CN(C)CCOc1cc(NC(=O)Nc2ccc(Cl)cc2C(F)(F)F)ccc1I | 16% (inactive)

Structure (SMILES) | growth inhibition
NC(N)=NN=CC(=O)Nc1cccc(C(F)(F)F)c1 | 25% (inactive)
Cc1cc(Nc2cccc(C(F)(F)F)c2)nc(NCc2ccccc2)n1 | 95% (active)
COc1ccc2nccc([C@@H](O)CN3CCC(NCc4cc5c(Cl)cccc5[nH]4)CC3)c2c1 | 74% (active)
Fc1ccc2[nH]c3c(NCCCN4CCOCC4)ncnc3c2c1 | 2% (inactive)
Cc1cc(N2CCC(C)CC2)nc2cc(O)ccc12 | 41% (inactive)
COc1ccc2nccc([C@@H](O)CN3CCC(NCc4ccc5sc(=O)[nH]c5c4)CC3)c2c1 | -3% (inactive)
COc1ccc(S(=O)(=O)N(CC(=O)NN=C(C)c2cccs2)c2cc(C)cc(C)c2)cc1OC | 43% (inactive)
CC(C)CNCc1ccc(-c2ccccc2CNC2CCN(Cc3ccccc3)CC2)cc1 | 41% (inactive)
COc1ccc(CCn2c(=N)c(C(=O)NCc3cccnc3)cc3c(=O)n4ccccc4nc32)cc1 | 5% (inactive)
Cc1ccccc1C(O)CNc1ccnc(Nc2cccc(C#N)c2)n1 (stereo not given) | 12% (inactive)
COc1ccc(NC(=O)NC2CCN(c3ccnc4cc(Cl)ccc34)CC2)cc1 | 64% (active)
COc1ccccc1C(=O)Nc1cccc(N2CCC(NCc3ccc(-n4cccn4)cc3)CC2)c1 | 30% (inactive)
CC(C)(C)CCN1CCC(NC(=O)c2ccc(-c3cccc(C(F)(F)F)c3)s2)CC1 | 88% (active)
N#Cc1ccc(-c2nc(CO)c(C(=O)NCCCCN3CCC(c4ccc5c(c4OCC(N)=O)CCCC5)CC3)s2)cc1 | -1% (inactive)
O=C(/C=C/c1ccc(Cl)c(Cl)c1)NCCCCCN1CC[C@H](NC(=O)Nc2ccc(Oc3ccccc3)cc2)C1 | 14% (inactive)
COCCC[C@H]1C(=O)O[C@H]2CCC[C@@H]21 | 85% (active)
CN(C)Cc1ccc(-c2cccc(NC(=O)c3ccc(Cl)cc3)c2)cc1 | 13% (inactive)
O=C(NCCCCCN1CCC(c2c[nH]c3ccccc23)CC1)Nc1cccc(Cl)c1 | 0% (inactive)
Fc1ccc2nc(-c3ccc(-c4ccc(CNCc5ccccc5)cc4)cc3)[nH]c2c1 | 94% (active)
CN(C)c1ccc(N=C2N=C(Nc3ccc(N(C)C)cc3)c3ccccc32)cc1 | 20% (inactive)
